Reference: PubChem BioAssay (Tox21)
Inconclusive results are not listed. Activity calls are given as the source filed them. Unless noted, the call rests on the fitted dose curve; in most records, active means well fitted curve in the direction sought with a large enough effect in the repeat runs; inconclusive means weak or mixed curves; inactive means no such curve, though single readings can be large; an effect the other way counts as inactive or inconclusive.

Columns and labels:
[1] = qHTS assay to identify small molecule antagonists of the estrogen related receptor (ERR) signaling pathway - cell viability counter screen (AID 1224818);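 further: series mostly up to about 46 µM; viability measured after 17.5 h of compound exposure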
Procedure, shortened: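 Cytotoxicity check run alongside the ERR antagonist screen: cells exposed to test compounds 17.5 h at 37 C, viability taken as CellTiter-Fluor fluorescence intensity.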

[2] = qHTS assay to identify small molecule antagonists of the estrogen related receptor (ERR) signaling pathway (AID 1224819;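 further: luminescence from an ERR-driven luciferase reporter measured with One-Glo reagent; series mostly up to about 46 µM; nearly all actives have a fitted effect of over 50% in size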)
Procedure, shortened: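 ERR reporter cells were plated at 2,000 cells/well and left 6 h at 37 C/5% CO2 before pin-tool transfer of compounds in DMSO. After 18 h at 37 C, One-Glo was added and luminescence was read 30 min later at room temperature.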

[3] = qHTS assay to identify small molecule agonists of the estrogen related receptor (ERR) signaling pathway (AID 1224820)
Procedure, shortened: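 An ERR cell line provided by NTP was seeded at 2,000 cells per well and allowed to settle for 6 h before compounds in DMSO were added. After 18 h at 37 C, luciferase activity was measured by One-Glo luminescence.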

[4] = test system: estrogen-related receptor alpha (ERRalpha) with PGC-1alpha coactivator, human; test: qHTS assay to identify small molecule antagonists of the estrogen related receptor signaling pathway with the pleiotropic PPARgamma coactivator (PGC) (AID 1224821; calls by dose curve;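 further: series mostly up to about 46 µM; lower luminescence signal means antagonism of PGC/ERR signalling; nearly all actives have a fitted effect of over 50% in size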)
Procedure, shortened: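 A PGC/ERR cell line supplied by NTP is seeded, allowed 6 h at 37 C, and treated with test compounds in DMSO for 18 h. Signal is then measured as luciferase luminescence using One-Glo.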

[5] = qHTS assay to identify small molecule antagonists of the estrogen related receptor signaling pathway with the pleiotropic PPARgamma coactivator (PGC) cell viability counter screen (AID 1224822;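 further: series mostly up to about 46 µM; viability read after 17.5 h compound exposure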)
Procedure, shortened: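 Viable cell signal (CellTiter-Fluor, 30 min, 37 C/5% CO2) was measured in PGC/ERR cells after a 17.5 h compound incubation.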

[6] = qHTS assay to identify small molecule agonists of the estrogen related receptor signaling pathway with the pleiotropic PPARgamma coactivator (PGC) (AID 1224823)
Procedure, shortened: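 Compounds dissolved in DMSO are added by pin tool to PGC/ERR cells that have settled for 6 h, and incubation continues 18 h at 37 C. Reporter output is measured as One-Glo luminescence.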

Measured: Potency

CCCN1CC[C@@H]2c3cc(O)ccc3CC[C@@H]21
inactive: [1] | [2] | [3] | [4] | [5] | [6]
